# Laboratory results: ChEMBL document CHEMBL3988442, “University of Dundee, Small-Polar-MMV Screening Library” (2021)
# Tested on: Trypanosoma cruzi
# Experiment: Trypanosoma cruzi phosphomannomutase and mannose-1-phosphate guanylyltransferase assay
# Assay type: functional
# Parameters: scale not given: direction of the effect not stated beside the values
# Conditions: 10 µM
row,SMILES,Percent Effect [%]
1,CCS(=O)(=O)N1C[C@H]2CCC[C@@]2(COc2ccccn2)C1,-0.393
2,Cc1ccc(CNCCOc2ccc(S(C)(=O)=O)cc2)cc1,-2.18
3,Cn1nnc2cc(C(=O)N3CCCC3Cc3ccccc3)ccc21 (centres undefined),4.11
4,Cn1cnnc1C1CCCN(C(=O)NCCOc2ccccc2)C1 (centres undefined),4.8
5,Cc1ccc(-c2cccc(-c3ccn(CCN4CCCC4)n3)c2)nn1,-3.09
6,c1coc(-c2nnc(CN3CCCC(CN4CCCCCC4)C3)o2)c1 (centres undefined),8.67
7,OC(CN1CCN(Cc2ccc(F)cc2)CC1)C1CC1 (centres undefined),0.392
8,CCCNC(=O)c1ccc(NC(=O)c2cccc(OCC)c2)cc1,-1.16
9,Cc1cc(CN2CCOC(CN(C)c3cccnn3)C2)no1 (centres undefined),3.23
10,Cc1noc(C)c1CN1CCN(C(=O)Cn2cncn2)CC1,2.83
11,CC(C)(C)C(=O)N1CCC(c2nc(O)cc(-c3ccccn3)n2)CC1,-0.79
12,COc1cc(CNCc2ccc(C(C)O)cc2)cc2c1OCO2 (centres undefined),8.45
13,c1cnc(-c2nc(CNCCn3cccn3)cs2)nc1,-1.5
14,O=C(NCCNc1ccccn1)N1CCSCC1,-4.43
15,O=C(CS(=O)(=O)c1ccccc1Cl)NC1CCCCNC1=O (centres undefined),2.43
16,N#CC1(C(=O)NCCCNc2ccc(C(F)(F)F)cn2)CCCC1,0.376
17,O=C1CCc2cc(-c3csc(CCN4CCCC4=O)n3)ccc2N1,0.936
18,CCn1c(C(=O)N2CCN(C(=O)COC)CC2)cc2ccccc21,11.4
19,CC(O)CC(C)(C)CNC(=O)NCc1cccc(-n2ccnc2)c1 (centres undefined),-2.83
20,CCS(=O)(=O)NCCNC(=O)c1cc(Cl)c2c(c1)OCCCO2,1.47

row,SMILES,Percent Effect [%]
1,COc1c(CNCc2ccnc(N3CCCC3)c2)c(C)nn1C,0.103
2,C[C@H]1C[C@@H]2CCN(C(=O)c3ccncn3)C[C@H]2O1,1.56
3,CCNC(=O)NC(=O)CSC(C)c1ccccc1F (centres undefined),3.8
4,CN(Cc1ccsc1)C(=O)Nc1ccc(S(C)(=O)=O)nc1,4.63
5,Cc1cc(F)ccc1OC1(C(=O)O)CCN(Cc2ccncc2)CC1,3.21
6,COc1cc(NC(=O)Cn2ccc3sc(C)cc3c2=O)cc(OC)c1,-5.42
7,O=C(CCCc1nnc(-c2ccccc2)o1)N1CCN(CCO)CC1,-2.36
8,CNc1cc2c(nn1)CCN(C(=O)c1ccoc1)C2,-1.27
9,O=C1NC2(CCN(C(=O)c3ccccc3)CC2)CC1c1cccnc1 (centres undefined),9.32
10,CNC(=O)[C@H]1C[C@@H]2CN(S(=O)(=O)c3ccccc3)C[C@@H]2N1C(C)=O,8.95
11,CC(=O)NCC(=O)N1Cc2nccn2CC(Cn2cccn2)C1 (centres undefined),-5.38
12,CCc1cnc2c(c1NCc1ccncc1)c(=O)n(C)c(=O)n2C,-4.5
13,CCn1cnnc1C1CCN(C(=O)COCCc2ccccc2)CC1,5
14,Cc1nc(C2CCCN(C(=O)CCCn3ccnc3C)C2)no1 (centres undefined),-3.37
15,O=C(c1cscn1)N1C[C@H]2CCCC(OCc3cccnc3)[C@H]2C1 (some centres undefined),-0.193
16,CSc1cccc(CNC(=O)C2CC(=O)N(CCN(C)C)C2)c1 (centres undefined),-2.82
17,COc1ccc(-c2noc(CN3CCOCC3C)n2)cc1OC (centres undefined),0.0943
18,OCC1CCCN1c1cc(NCCNc2ccccn2)ncn1 (centres undefined),1.18
19,O=C(Nc1cc(F)ccc1OCC1CCCO1)c1ccccn1 (centres undefined),3.04
